# From PubChem BioAssay (Tox21)
# A number with no mark means an inactive call. Inconclusive results are not listed. Entries that show only a call come without a potency. Calls of active or inactive are those of the source. Unless noted, calls follow the shape of the dose curve; as a rule, active = well fitted curve in the direction sought with a large enough effect in the repeat runs; inconclusive = weak or mixed curves; inactive = no such curve, though single readings can be large; an effect the other way counts as inactive or inconclusive.
# Tests used:
# [1] = qHTS assay to identify small molecule agonists of the hypoxia (HIF-1) signaling pathway - cell viability counter screen (AID 1224844; calls by dose curve; also: nearly all actives have a fitted effect of over 50% in size; also: potency is read from the fitted curve at half-maximal effect)
# Summary of the method: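 In this counter screen, HRE-bla ME-180 cell viability after 17 hrs of compound exposure at 37C was read by CellTiter-Glo luminescence, multiplexed with the beta-lactamase reporter measurement.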
# [2] = qHTS RealTime-Glo MT Cell Viability Assay in HEK293 cells - 32 hour (AID 1224868); also: nearly all actives have a fitted effect of over 50% in size; also: potency is read from the fitted curve at half-maximal effect; as to activity change, negative = cytotoxic: top concentration of the series differs between compounds
# Summary of the method: (§1)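 Assay medium contained NanoLuc luciferase plus cell-permeant prosubstrate, added with HEK293 cells at 600 cells/well. After 5 h at 37 C/5% CO2 compounds were added; plates stayed at 37 C for 40 h with serial luminescence reads.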
# [3] = A CellTox Green Cytotoxicity Assay to monitor cytotoxicity in HEK293 cells - 40 hour (AID 1224871); also: nearly all actives have a fitted effect of over 45% in size; also: potency is read from the fitted curve at half-maximal effect
# Summary of the method: (§2)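 Real-time, in one plate: 600 HEK293 cells/well with dead-cell DNA dye, pinned compound after 5 h, 37 C incubation over 40 h; viable cells give no appreciable fluorescence.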
# [4] = qHTS RealTime-Glo MT Cell Viability Assay in HEK293 cells - 16 hour (AID 1224872); also: nearly all actives have a fitted effect of over 50% in size; also: potency is read from the fitted curve at half-maximal effect; as to activity change, negative = cytotoxicity: top concentration of the series differs between compounds
# Summary of the method: as §1
# [5] = target: Nuclear receptor subfamily 1 group I member 3 (Homo sapiens) (UniProt Q14994); test: qHTS assay to identify small molecule agonists of the constitutive androstane receptor (CAR) signaling pathway (AID 1224839);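 also: HepG2 cells stably carrying human CAR and a CYP2B6 luciferase reporter; nearly all actives have a fitted effect of over 15% in size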
# Summary of the method: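 HepG2 cells stably expressing hCAR and a CYP2B6-2.2kb luciferase reporter were treated with compounds at 15 concentrations plus 0.75 uM PK11195 (final) for 24 h at 37 C; luminescence was read after ONE-Glo addition.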
# [6] = target: Thyrotropin receptor (Homo sapiens) (UniProt P16473); test: qHTS assay to identify small molecule agonists of the thyroid stimulating hormone receptor (TSHR) signaling pathway (AID 1224843; calls by dose curve; also: nearly all actives have a fitted effect of over 45% in size)
# Summary of the method: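 Using 15 concentrations per compound in triplicate, cAMP production was monitored in TSHR-HEK293 cells after 30 min compound incubation at RT; HTRF reagents followed, with fluorescence intensity recorded after 1 h.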
# [7] = qHTS assay to identify small molecule agonists of the hypoxia (HIF-1) signaling pathway (AID 1224846; active = well fitted activation curve with a large enough effect in the signal ratio in the repeat runs, not every such curve was filed as active; the % refers to the signal ratio)
# Summary of the method: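 ME-180 HRE-bla reporter cells; compounds in DMSO, 17 h at 37C; read-out beta-lactamase via CCF4-AM FRET.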
# [8] = qHTS assay to identify small molecule agonists of H2AX - cell viability counter screen (AID 1224847; calls by dose curve; also: nearly all actives have a fitted effect of over 30% in size; also: potency is read from the fitted curve at half-maximal effect; as to activity change, negative = cytotoxicity: top concentration of the series differs between compounds)
# Summary of the method: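 Wild-type CHO-K1 cells (10% FBS medium) were plated overnight at 37C, exposed to compounds at 15 concentrations for 3 hr at 37C (0.76% DMSO final), and viability was read as CellTiter-Glo luminescence after 30 min at room temperature.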
# [9] = A CellTox Green Cytotoxicity Assay to monitor cytotoxicity in HEK293 cells - 0 hour (AID 1224869); also: nearly all actives have a fitted effect of over 50% in size
# Summary of the method: as §2
# [10] = qHTS assay to identify small molecule agonists of the estrogen related receptor signaling pathway with the pleiotropic PPARgamma coactivator (PGC) from Tox21 10K library (AID 1224842); also: nearly all actives have a fitted effect of over 15% in size
# Summary of the method: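 PGC/ERR reporter cells (NTP line) were seeded 2,000 per well, rested 6 h at 37 C/5% CO2, then pin-dosed with compounds in DMSO for 18 h at 37 C; luciferase read by One-Glo luminescence after 30 min at room temperature.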
# [11] = qHTS assay to identify small molecule antagonists of the estrogen related receptor (ERR) signaling pathway from Tox21 library (AID 1224848); also: nearly all actives have a fitted effect of over 50% in size; also: potency is read from the fitted curve at half-maximal effect
# Summary of the method: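 Tox21 10K compounds in DMSO tested for ERR pathway antagonism in NTP's ERR cell line; 18 h, 37 C exposure; ONE-Glo luminescence.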
# [12] = qHTS assay to identify small molecule antagonists of the estrogen related receptor signaling pathway with the pleiotropic PPARgamma coactivator (PGC) from Tox21 10K library - cell viability counter screen (AID 1224840; active = well fitted cell-killing curve with a large enough effect in the repeat runs, not every such curve was filed as active; also: nearly all actives have a fitted effect of over 40% in size; also: potency is read from the fitted curve at half-maximal effect)
# Summary of the method: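 Readout: fluorescence intensity from CellTiter-Fluor after 30 min at 37 C/5% CO2. Preceded by 17.5 h treatment of PGC/ERR cells with DMSO-dissolved compounds, added 6 h post-seeding.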
# [13] = qHTS RealTime-Glo MT Cell Viability Assay in HepG2 cells - 24 hour (AID 1224867); also: nearly all actives have a fitted effect of over 50% in size; also: potency is read from the fitted curve at half-maximal effect
# Summary of the method: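 qHTS, HepG2, 600 cells/well, RealTime-Glo (NanoLuc + prosubstrate) added with cells; 5 h preincubation; DMSO compound addition; 37 C; luminescence at 0/8/16/24/32/40 h.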
# [14] = qHTS RealTime-Glo MT Cell Viability Assay in HepG2 cells - 40 hour (AID 1224870); also: nearly all actives have a fitted effect of over 50% in size; also: potency is read from the fitted curve at half-maximal effect
# Summary of the method: (§3)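 HepG2 cells mixed with RealTime-Glo MT reagents (NanoLuc plus cell-permeant prosubstrate) were seeded at 600 cells/well, incubated 5 h at 37 C/5% CO2, then pinned with compounds in DMSO; nonlytic luminescence tracked viability during 40 h treatment.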
# [15] = qHTS RealTime-Glo MT Cell Viability Assay in HepG2 cells - 8 hour (AID 1224873); also: nearly all actives have a fitted effect of over 55% in size; also: potency is read from the fitted curve at half-maximal effect
# Summary of the method: as §3
# [16] = qHTS assay to identify small molecule agonists of H2AX (AID 1224845; active = well fitted activation curve with a large enough effect in the signal ratio in the repeat runs, not every such curve was filed as active; the % refers to the signal ratio)
# Summary of the method: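 Wild-type CHO-K1 cells plated overnight, then exposed 3 hr at 37C to compounds at 15 concentrations (0.76% DMSO). Lysed, then HTRF anti-pH2AX(S139)-cryptate/anti-H2AX-d2 detection after 24 hr at room temperature; emissions 665 and 620 nm.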
# [17] = qHTS assay to identify small molecule antagonists of the estrogen related receptor signaling pathway with the pleiotropic PPARgamma coactivator (PGC) from Tox21 10K library (AID 1224841; call rule not given here; also: potency is read from the fitted curve at half-maximal effect)
# Summary of the method: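 One-Glo luminescence, measured after half an hour at room temperature, quantified reporter output of PGC/ERR cells. These had been plated at 2,000 per well, incubated 6 h, dosed with compounds in DMSO, then kept 18 h at 37 C.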
# [18] = qHTS assay to identify small molecule agonists of the estrogen related receptor (ERR) signaling pathway from Tox21 library (AID 1224849; calls by dose curve; also: nearly all actives have a fitted effect of over 15% in size); details: ERR reporter cell line, ONE-Glo luciferase, 18 h; at 92.4 µM (top of the series) unless noted
# Summary of the method: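 Luciferase activity in ERR pathway reporter cells served as the agonist readout; exposure lasted 18 h at 37 C, with ONE-Glo detection after 30 min at room temperature.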
# Chain of Thyrotropin receptor (Homo sapiens) (P16473 whole entry, looked up): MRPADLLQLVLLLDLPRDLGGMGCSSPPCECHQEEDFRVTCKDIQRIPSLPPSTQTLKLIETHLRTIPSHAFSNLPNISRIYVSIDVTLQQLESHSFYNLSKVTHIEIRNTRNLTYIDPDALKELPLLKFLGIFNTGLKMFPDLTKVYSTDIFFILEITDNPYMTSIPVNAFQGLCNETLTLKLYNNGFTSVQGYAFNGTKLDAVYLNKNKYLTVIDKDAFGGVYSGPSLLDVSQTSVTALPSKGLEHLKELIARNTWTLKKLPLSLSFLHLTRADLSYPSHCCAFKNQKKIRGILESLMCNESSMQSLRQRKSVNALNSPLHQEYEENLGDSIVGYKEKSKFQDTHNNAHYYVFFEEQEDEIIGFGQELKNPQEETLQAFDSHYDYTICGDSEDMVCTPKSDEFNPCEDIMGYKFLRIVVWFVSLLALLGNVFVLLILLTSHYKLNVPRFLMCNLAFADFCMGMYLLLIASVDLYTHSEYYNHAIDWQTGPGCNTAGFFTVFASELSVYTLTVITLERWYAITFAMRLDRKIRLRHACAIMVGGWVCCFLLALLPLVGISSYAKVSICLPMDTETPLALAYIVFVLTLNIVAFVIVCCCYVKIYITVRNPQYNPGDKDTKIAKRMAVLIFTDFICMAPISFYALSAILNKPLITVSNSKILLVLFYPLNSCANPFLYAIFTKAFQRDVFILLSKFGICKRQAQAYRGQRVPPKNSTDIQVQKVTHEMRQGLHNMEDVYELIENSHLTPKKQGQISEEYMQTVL
# Chain of Nuclear receptor subfamily 1 group I member 3 (Homo sapiens) (Q14994 whole entry, looked up): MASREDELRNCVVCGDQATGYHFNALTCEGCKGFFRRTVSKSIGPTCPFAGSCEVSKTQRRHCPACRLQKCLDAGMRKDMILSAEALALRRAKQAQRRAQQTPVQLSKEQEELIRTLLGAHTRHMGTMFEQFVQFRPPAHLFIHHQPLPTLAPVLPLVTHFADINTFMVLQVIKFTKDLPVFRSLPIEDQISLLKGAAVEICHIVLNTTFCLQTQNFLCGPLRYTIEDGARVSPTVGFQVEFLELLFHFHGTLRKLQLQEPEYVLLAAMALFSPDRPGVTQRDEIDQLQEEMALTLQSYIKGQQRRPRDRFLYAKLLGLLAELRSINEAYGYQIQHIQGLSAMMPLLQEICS
structure (smiles),measurement,setting,value
C[n+]1c2cc(N)ccc2cc2ccc(N)cc21 (tested in a mixture with another compound),Potency,[1],inactive
same,Potency,[2],5.35 µM (active)
same,Potency,[3],23.9 µM (active)
same,Potency,[4],21.3 µM (active)
CN(C)CCCN1c2ccccc2Sc2ccc(C(F)(F)F)cc21,Potency,[5],inactive
same,Potency,[6],inactive
same,outcome,[7],inactive
same,Potency,[8],inactive
same,Potency,[9],inactive
same,Potency,[3],26.8 µM (active)
same,Potency,[4],19 µM (active)
CC(C(O)c1ccccc1)N(C)CCOC(c1ccccc1)c1ccccc1 (stereo not given),Potency,[5],inactive
same,Potency,[10],inactive
same,Potency,[6],inactive
same,Potency,[1],inactive
same,outcome,[7],inactive
same,Potency,[11],23.7 µM (active)
same,Potency,[2],23.9 µM (active)
same,Potency,[9],inactive
same,Potency,[3],26.8 µM (active)
same,Potency,[4],21.3 µM (active)
C=CCCCCCCC=C,Potency,[12],inactive
same,Potency,[8],inactive
same,Potency,[13],inactive
same,Potency,[2],inactive
same,Potency,[9],inactive
same,Potency,[14],inactive
same,Potency,[3],inactive
same,Potency,[4],inactive
same,Potency,[15],inactive
CCCCCCCCCCCCN(CCO)CCO,Potency,[5],inactive
same,Potency,[12],60.9 µM (active)
same,Potency,[10],inactive
same,Potency,[6],inactive
same,Potency,[11],60.9 µM (active)
same,Potency,[13],48.8 µM (active)
same,Potency,[2],43.5 µM (active)
same,Potency,[9],inactive
same,Potency,[14],38.7 µM (active)
same,Potency,[3],54.7 µM (active)
same,Potency,[4],48.8 µM (active)
Cc1c(-c2ccc(O)cc2)n(Cc2ccc(OCCN3CCCCCC3)cc2)c2ccc(O)cc12,Potency,[13],15.1 µM (active)
same,Potency,[9],inactive
same,Potency,[14],9.52 µM (active)
same,Potency,[4],2.68 µM (active)
same,Potency,[15],23.9 µM (active)
CC1CCCNC1 (stereo not given),Potency,[5],inactive
same,Potency,[12],inactive
same,Potency,[6],inactive
same,Potency,[16],inactive
same,Potency,[8],inactive
same,Potency,[13],inactive
same,Potency,[2],inactive
same,Potency,[9],inactive
same,Potency,[14],inactive
same,Potency,[3],inactive
same,Potency,[15],inactive
S=C(SSSSSSC(=S)N1CCCCC1)N1CCCCC1,Potency,[1],3.41 µM (active)
same,"activity change, negative = cytotoxicity",[8],-11.5% [at 31.6 µM]
same,cytotoxicity,[9],-0.227% [at 15.8 µM]
same,"activity change, negative = cytotoxic",[14],-10.6% [at 15.8 µM]
same,Potency,[4],13.6 µM (active)
S=P(N1CC1)(N1CC1)N1CC1,Potency,[5],inactive
same,Potency,[12],inactive
same,Potency,[17],5.74 µM (active)
same,Potency,[10],inactive
same,Potency,[6],inactive
same,Potency,[8],inactive
same,"activity change, positive = activation",[18],-21.7%
same,Potency,[13],inactive
same,Potency,[14],inactive
same,Potency,[3],inactive
same,Potency,[4],inactive
same,Potency,[15],inactive
O=Nc1ccc(NO)cc1,Potency,[5],inactive
same,Potency,[12],inactive
same,Potency,[17],inactive
same,Potency,[10],inactive
same,Potency,[1],inactive
same,Potency,[8],inactive
same,Potency,[11],inactive
same,Potency,[13],inactive
same,Potency,[9],inactive
same,Potency,[14],inactive
same,Potency,[3],inactive
same,Potency,[4],inactive
same,Potency,[15],inactive
CCCCNc1c(C(=O)OCC)c(C)nc2c1cnn2CC,Potency,[12],inactive
same,Potency,[6],inactive
same,Potency,[1],inactive
same,Potency,[16],inactive
same,Potency,[13],inactive
same,Potency,[2],21.3 µM (active)
same,Potency,[9],inactive
same,Potency,[14],inactive
same,Potency,[3],inactive
same,Potency,[15],inactive
COc1ccccc1OCCNCC(O)COc1cccc2[nH]c3ccccc3c12 (stereo not given),Potency,[5],inactive
same,Potency,[17],13.3 µM (active)
same,Potency,[10],inactive
same,Potency,[16],inactive
same,outcome,[7],inactive
same,Potency,[8],49.2 µM (active)
same,Potency,[11],26.6 µM (active)
same,"activity change, positive = activation",[18],-52.7% [at 42.5 µM]
same,Potency,[13],21.3 µM (active)
same,Potency,[2],16.9 µM (active)
same,Potency,[9],inactive
same,Potency,[14],23.9 µM (active)
same,Potency,[4],16.9 µM (active)
